# Only a selection was taken, and the strongest signals are over-represented in it overall.
# B1: PEB4 (Campylobacter jejuni), A1VYV6 (protein)
# chain: MKKFSLVAAALIAGVALNVNAATVATVNGKSISDAEVSEFFAPMLRGQDFKTLPDNQKKALIQQYIMQDLILQDAKKQNLEKDPLYTKELDRAKDAILVNVYQEKILNTIKIDAAKVKAFYDQNKDKYVKPARVQAKHILVATEKEAKDIINELKGLKGKELDAKFSELAKEKSIDPGSKNQGGELGWFDQSTMVKPFTDAAFALKNGTITTTPVKTNFGYHVILKENSQAKGQIKFDEVKQGIENGLKFEEFKKVINQKGQDLLNSAKVEYK
# What was measured:
# Experiment in all cases: glycan array binding signal (z-score within array); higher = stronger binding
# Conditions in all cases: glycan notation: IUPAC condensed, linker removed
# [1] = target: Fuc(a1-2)Gal6S(b1-4)Glc6S
# Method in brief: (§1)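 Negative Z-scores can be read as non-binding. The Z-score is calculated within each array and then averaged across arrays of one protein sequence at different concentrations or buffers and across linkers. Arrays, 3228 in all, were curated from the Consortium for Functional Glycomics database and kept only where the protein sequence was available.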
# [2] = target: Fuc(a1-2)[Gal(a1-3)]Gal
# Method in brief: as §1
# [3] = target: Fuc(a1-3)[Gal(b1-4)]GlcNAc
# Method in brief: as §1
# [4] = target: Gal(a1-3)Gal(b1-3)[Fuc(a1-4)]GlcNAc(b1-2)Man(a1-3)[Gal(a1-3)Gal(b1-3)[Fuc(a1-4)]GlcNAc(b1-2)Man(a1-6)]Man(b1-4)GlcNAc(b1-4)GlcNAc
# Method in brief: as §1
# [5] = target: Gal(a1-3)Gal(b1-4)[Fuc(a1-3)]GlcNAc(b1-2)Man(a1-3)[Gal(a1-3)Gal(b1-4)[Fuc(a1-3)]GlcNAc(b1-2)Man(a1-6)]Man(b1-4)GlcNAc(b1-4)GlcNAc
# Method in brief: as §1
# [6] = target: Gal(b1-3)GlcNAc(a1-6)Gal(b1-4)GlcNAc
# Method in brief: as §1
# [7] = target: Gal(b1-3)[Fuc(a1-4)]GlcNAc(b1-3)Gal(b1-3)[Fuc(a1-4)]GlcNAc
# Method in brief: as §1
# [8] = target: Gal(b1-4)GalNAc(b1-3)[Fuc(a1-2)]Gal(b1-4)GlcNAc
# Method in brief: as §1
# [9] = target: Gal(b1-4)GlcNAc
# Method in brief: as §1
# [10] = target: Gal(b1-4)GlcNAc(b1-2)Man(a1-3)Man(b1-4)GlcNAc(b1-4)GlcNAc
# Method in brief: as §1
# [11] = target: Gal(b1-4)GlcNAc(b1-2)[Gal(b1-4)GlcNAc(b1-4)]Man(a1-3)[Gal(b1-4)GlcNAc(b1-2)Man(a1-6)]Man(b1-4)GlcNAc(b1-4)GlcNAc
# Method in brief: as §1
# [12] = target: GlcA(b1-3)GlcNAc
# Method in brief: as §1
# [13] = target: GlcNAc(a1-4)Gal(b1-4)GlcNAc(b1-3)Gal(b1-4)[Fuc(a1-3)]GlcNAc(b1-3)Gal(b1-4)[Fuc(a1-3)]GlcNAc
# Method in brief: as §1
# [14] = target: Man(a1-2)Man(a1-2)Man(a1-3)Man
# Method in brief: as §1
# [15] = target: Man(a1-2)Man(a1-6)[Man(a1-3)]Man(a1-6)[Man(a1-2)Man(a1-2)Man(a1-3)]Man(b1-4)GlcNAc(b1-4)GlcNAc
# Method in brief: as §1
# [16] = target: Man(a1-3)[Man(a1-6)]Man(a1-6)[Man(a1-3)]Man(b1-4)GlcNAc(b1-4)GlcNAc
# Method in brief: as §1
# [17] = target: Neu5Ac(a2-3)Gal(b1-4)[Fuc(a1-3)]GlcNAc(b1-3)GalNAc
# Method in brief: as §1
# [18] = target: Neu5Ac(a2-3)Gal6S(b1-4)GlcNAc
# Method in brief: as §1
# [19] = target: Neu5Ac(a2-3)Gal6S(b1-4)[Fuc(a1-3)]GlcNAc
# Method in brief: as §1
# [20] = target: Neu5Ac(a2-3)[GalNAc(b1-4)]Gal(b1-4)Glc
# Method in brief: as §1
# [21] = target: Neu5Ac(a2-6)Gal
# Method in brief: as §1
# [22] = target: Neu5Ac(a2-6)Gal(b1-4)GlcNAc(b1-3)Gal(b1-4)GlcNAc
# Method in brief: as §1
# [23] = target: Neu5Ac(a2-6)Gal(b1-4)GlcNAc(b1-3)Gal(b1-4)[Fuc(a1-3)]GlcNAc(b1-3)Gal(b1-4)[Fuc(a1-3)]GlcNAc
# Method in brief: as §1
# [24] = target: Neu5Ac(a2-6)GlcNAc(b1-4)GlcNAc
# Method in brief: as §1
# [25] = target: Neu5Ac(a2-8)Neu5Ac(a2-3)Gal(b1-4)Glc
# Method in brief: as §1
# [26] = target: Neu5Ac9Ac(a2-3)Gal(b1-4)GlcNAc
# Method in brief: as §1
binder,measurement,setting,value
B1,glycan array binding signal (z-score),[1],0.571
same,glycan array binding signal (z-score),[2],-0.517
same,glycan array binding signal (z-score),[3],-0.387
same,glycan array binding signal (z-score),[4],3.83
same,glycan array binding signal (z-score),[5],2.12
same,glycan array binding signal (z-score),[6],2.54
same,glycan array binding signal (z-score),[7],2.99
same,glycan array binding signal (z-score),[8],-0.25
same,glycan array binding signal (z-score),[9],-0.852
same,glycan array binding signal (z-score),[10],-0.258
same,glycan array binding signal (z-score),[11],2.58
same,glycan array binding signal (z-score),[12],0.752
same,glycan array binding signal (z-score),[13],4.35
same,glycan array binding signal (z-score),[14],2.37
same,glycan array binding signal (z-score),[15],0.969
same,glycan array binding signal (z-score),[16],-0.553
same,glycan array binding signal (z-score),[17],5.24
same,glycan array binding signal (z-score),[18],1.6
same,glycan array binding signal (z-score),[19],2.8
same,glycan array binding signal (z-score),[20],-1.19
same,glycan array binding signal (z-score),[21],0.075
same,glycan array binding signal (z-score),[22],-0.672
same,glycan array binding signal (z-score),[23],-0.544
same,glycan array binding signal (z-score),[24],-0.701
same,glycan array binding signal (z-score),[25],-0.705
same,glycan array binding signal (z-score),[26],-1.05

# From the supplement of paper PMC8728848
